Results on 18 molecules are retold here after PubChem BioAssay (NCI).

Molecules are shown by their SMILES. Compounds without any hit were thinned out: in the full panel of roughly 83,000, 20% have a hit.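 Plates (96-well) were seeded with cells, treated with compound at one concentration, and incubated for 48 hours before percent growth was determined.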 A number with no mark means an inactive call. Active and inactive are the calls of the source. The calls were made as follows: active = growth percent below 10; inactive = the rest.

In this assay the test system is HOP-92 NSCLC. Briefly: NCI-60 one-dose screen, 48 h (100 = growth as untreated, 0 = no growth, -100 = all killed). The settings on record: 10 µM.
`CCNc1nc2c(cnn2C)c(=O)[nH]1`: the growth was 99.8%. For the molecule `O=[N+]([O-])c1cccc(N=Nc2ccc(O)cc2O)c1`, the growth was 47.4%. For `CC(=O)/C(Cc1ccccc1)=N/O`, the growth was 68%.

Consider `O=[N+]([O-])c1ccccc1N=Nc1ccc(O)cc1O`, for which the growth is 112%. For the molecule `CCn1c(=O)n(C)c2c(=O)n(C)c(=O)n(C)c21`, the growth is 102%. In the case of `O=P(O)(O)OCC(O)CO` (stereo not drawn), the growth is 96.1%.

For the molecule `CCCCCCCCCCC1CO1` (stereo not drawn), the growth is 89.7%.

As for `CC(=O)OCC(=O)[C@@]1(O)CC[C@H]2[C@@H]3CC[C@@H]4C[C@H](O)CC[C@]4(C)[C@H]3C(=O)C[C@@]21C`, the growth is 93.4%. For the molecule `COc1cc2c3cc1Oc1c(OC)c(OC)cc4c1C(Cc1ccc(O)c(c1)Oc1ccc(cc1)CC3N(C)CC2)N(C)CC4` (stereo not drawn), the growth was -17.1% (active). On to `COc1cccc(/C=N/NC(=S)NC2CC3CCC2C3)c1O` (stereo not drawn), for which the growth is 55.5%. Consider `O=S(=O)(Cc1ccccc1)c1ccccc1`, for which the growth is 105%. The same measure for `COc1cc2nn(-c3ccccc3N)nc2cc1OC`: 85.8%; for `CC1C(=O)c2ccccc2CC1C(=O)O` (stereo not drawn): 101%. `O=[N+]([O-])c1ccc(S(=O)(=O)NN=C2CCCCC2)cc1`: the growth was 96.7%. Take `CNc1nc(NC)c2cn[nH]c2n1`: the growth was 84.9%. On to `CC(=Nc1ccccc1)C1=C(O)C(Cc2cccc(F)c2)NC1=O` (stereo not drawn), for which the growth was 41.2%.

With `CCOC(=O)c1ccc(NC(=S)P(=O)(c2ccccc2)c2ccccc2)cc1`, the growth is 78.1%. As to `COCCOC(=O)c1ccc(C(C)C)cc1`, the growth is 81.8%.
